Results: PubChem BioAssay AID743482 (Broad Institute, 2014)
Calls of active or inactive are those of the source.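 How the source made its calls: active means falling viability signal whose fitted half-maximal concentration is at most twice the highest tested dose; inconclusive means flat fit with a moderate drop, or a poor curve fit; inactive means the rest.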

Test: HepG2 viability loss by ATP level – cell-based, CellTiter-Glo luminescence, dry powder, cytotoxicity control, dose response (AID 743482)
Conditions: 72 h; series mostly up to 26 µM

SMILES	outcome
C[C@H]1CCCCO[C@@H](CN(C)C(=O)Nc2cccc3ccccc23)[C@@H](C)CN([C@@H](C)CO)C(=O)c2cc(NC(=O)C3CCCCC3)ccc2O1	inactive
C[C@H](CO)N1C[C@H](C)[C@H](CN(C)C(=O)Nc2ccccc2)OCCCC[C@H](C)Oc2ccc(NC(=O)NC3CCCCC3)cc2C1=O	inactive
C[C@H](CO)N1C[C@H](C)[C@H](CN(C)C(=O)Nc2ccccc2)OCCCC[C@H](C)Oc2ccc(NC(=O)C3CCCCC3)cc2C1=O	inactive
Cc1ccc(NC(=O)N(C)C[C@@H]2OCCCC[C@H](C)Oc3ccc(NC(=O)C4CCCCC4)cc3C(=O)N([C@H](C)CO)C[C@@H]2C)cc1	inactive
C[C@H]1CCCCO[C@@H](CN(C)S(=O)(=O)c2ccc(Cl)cc2)[C@@H](C)CN([C@@H](C)CO)C(=O)c2cc(NC(=O)NC3CCCCC3)ccc2O1	inactive
C[C@@H]1CCCCO[C@@H](CN(C)C(=O)Nc2cccc3ccccc23)[C@H](C)CN([C@H](C)CO)C(=O)c2cc(NC(=O)C3CCCCC3)ccc2O1	inactive
C[C@H](CO)N1C[C@H](C)[C@H](CN(C)C(=O)Nc2cccc3ccccc23)OCCCC[C@H](C)Oc2ccc(NC(=O)NC3CCCCC3)cc2C1=O	inactive
C[C@@H]1CCCCO[C@H](CN(C)C(=O)Nc2cccc3ccccc23)[C@@H](C)CN([C@H](C)CO)C(=O)c2cc(NC(=O)C3CCCCC3)ccc2O1	inactive
C[C@H](CO)N1C[C@H](C)[C@H](CN(C)C(=O)Nc2ccc(F)cc2)OCCCC[C@H](C)Oc2ccc(NC(=O)Nc3ccc(F)cc3)cc2C1=O	inactive
C[C@H](CO)N1C[C@H](C)[C@H](CN(C)C(=O)Nc2ccc(F)cc2)OCCCC[C@H](C)Oc2ccc(NC(=O)C3CCOCC3)cc2C1=O	inactive
C[C@@H]1CCCCO[C@H](CN(C)C(=O)Nc2cccc3ccccc23)[C@H](C)CN([C@H](C)CO)C(=O)c2cc(NC(=O)C3CCCCC3)ccc2O1	inactive
C[C@H](CO)N1C[C@H](C)[C@H](CN(C)C(=O)Nc2cccc3ccccc23)OCCCC[C@H](C)Oc2ccc(NC(=O)C3CCCCC3)cc2C1=O	inactive
C[C@H](CO)N1C[C@H](C)[C@H](CN(C)C(=O)Nc2cccc(F)c2)OCCCC[C@H](C)Oc2ccc(NC(=O)C3CCCCC3)cc2C1=O	inactive
C[C@H](CO)N1C[C@H](C)[C@H](CN(C)C(=O)Nc2ccc(F)cc2)OCCCC[C@H](C)Oc2ccc(NC(=O)C3CCCC3)cc2C1=O	inactive
C[C@H](CO)N1C[C@H](C)[C@H](CN(C)C(=O)Nc2ccc(F)cc2)OCCCC[C@H](C)Oc2ccc(NC(=O)C3CCCCCC3)cc2C1=O	inactive
C[C@H](CO)N1C[C@H](C)[C@H](CN(C)C(=O)Nc2ccc3ccccc3c2)OCCCC[C@H](C)Oc2ccc(NC(=O)C3CCCCC3)cc2C1=O	inactive
